{"source": "ChEMBL document CHEMBL2218924", "about": "“A broad activity screen in support of a chemogenomic map for kinase signalling research and drug discovery” (Biochem J, 2013)", "key": {"[1]": {"target": "T1, Ephrin type-B receptor 1 (Homo sapiens) (UniProt P54762)", "T1 sequence (whole entry)": "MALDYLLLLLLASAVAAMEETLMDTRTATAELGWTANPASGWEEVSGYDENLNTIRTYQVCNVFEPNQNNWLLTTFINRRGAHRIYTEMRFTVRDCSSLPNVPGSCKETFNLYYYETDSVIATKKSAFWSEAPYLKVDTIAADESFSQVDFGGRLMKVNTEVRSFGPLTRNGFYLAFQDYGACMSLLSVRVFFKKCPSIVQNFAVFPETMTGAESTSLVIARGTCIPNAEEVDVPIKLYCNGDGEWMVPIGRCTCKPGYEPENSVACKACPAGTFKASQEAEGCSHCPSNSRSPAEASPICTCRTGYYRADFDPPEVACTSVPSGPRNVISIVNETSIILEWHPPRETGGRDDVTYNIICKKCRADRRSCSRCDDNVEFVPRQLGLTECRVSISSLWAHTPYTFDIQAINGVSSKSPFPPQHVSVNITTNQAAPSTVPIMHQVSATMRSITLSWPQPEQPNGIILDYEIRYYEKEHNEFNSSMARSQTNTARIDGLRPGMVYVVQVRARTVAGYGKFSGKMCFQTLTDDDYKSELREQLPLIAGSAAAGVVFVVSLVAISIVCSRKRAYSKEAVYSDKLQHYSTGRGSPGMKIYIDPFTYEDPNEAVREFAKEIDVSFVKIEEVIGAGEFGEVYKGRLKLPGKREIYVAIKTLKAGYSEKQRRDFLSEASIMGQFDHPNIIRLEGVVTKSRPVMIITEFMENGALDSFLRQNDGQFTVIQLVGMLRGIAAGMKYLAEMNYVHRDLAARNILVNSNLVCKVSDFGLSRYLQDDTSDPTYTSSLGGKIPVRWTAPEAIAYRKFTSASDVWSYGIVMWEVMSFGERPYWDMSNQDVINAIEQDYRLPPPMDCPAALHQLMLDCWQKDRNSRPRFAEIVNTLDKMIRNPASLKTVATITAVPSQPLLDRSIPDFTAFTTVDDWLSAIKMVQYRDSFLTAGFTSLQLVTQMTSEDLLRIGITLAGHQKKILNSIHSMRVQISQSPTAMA", "details": "at 10 µM; call rule not given here"}, "[2]": {"target": "T2, Ephrin type-B receptor 2 (Homo sapiens) (UniProt P29323)", "T2 sequence (whole entry)": "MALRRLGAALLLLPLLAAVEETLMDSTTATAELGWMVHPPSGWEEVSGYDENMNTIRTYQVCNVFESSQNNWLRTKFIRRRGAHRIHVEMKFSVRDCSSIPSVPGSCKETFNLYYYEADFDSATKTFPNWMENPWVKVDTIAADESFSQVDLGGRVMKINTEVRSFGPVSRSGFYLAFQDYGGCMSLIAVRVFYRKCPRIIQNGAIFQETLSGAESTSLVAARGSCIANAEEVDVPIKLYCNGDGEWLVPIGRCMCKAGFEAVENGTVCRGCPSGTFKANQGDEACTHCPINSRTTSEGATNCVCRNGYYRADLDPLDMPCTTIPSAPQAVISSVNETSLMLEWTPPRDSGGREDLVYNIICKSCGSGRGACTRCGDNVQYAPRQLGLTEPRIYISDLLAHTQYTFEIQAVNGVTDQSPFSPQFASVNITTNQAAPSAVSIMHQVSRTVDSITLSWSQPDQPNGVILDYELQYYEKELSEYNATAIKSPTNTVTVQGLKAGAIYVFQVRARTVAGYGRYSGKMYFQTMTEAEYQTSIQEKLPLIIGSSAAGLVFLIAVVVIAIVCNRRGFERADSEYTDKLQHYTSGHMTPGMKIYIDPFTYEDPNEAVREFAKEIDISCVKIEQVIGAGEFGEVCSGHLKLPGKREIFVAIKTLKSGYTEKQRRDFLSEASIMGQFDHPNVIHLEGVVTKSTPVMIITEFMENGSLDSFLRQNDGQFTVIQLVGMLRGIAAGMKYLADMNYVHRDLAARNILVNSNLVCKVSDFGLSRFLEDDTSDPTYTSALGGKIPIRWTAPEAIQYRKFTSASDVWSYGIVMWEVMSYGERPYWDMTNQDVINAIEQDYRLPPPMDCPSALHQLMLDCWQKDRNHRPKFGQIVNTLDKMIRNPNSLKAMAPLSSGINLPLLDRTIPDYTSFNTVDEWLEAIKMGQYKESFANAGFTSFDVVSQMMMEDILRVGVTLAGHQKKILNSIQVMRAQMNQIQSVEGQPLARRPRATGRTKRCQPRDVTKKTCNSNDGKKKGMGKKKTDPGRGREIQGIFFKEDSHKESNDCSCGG", "details": "at 1 µM"}, "[3]": {"target": "T2, Ephrin type-B receptor 2 (Homo sapiens)", "details": "at 10 µM"}, "[4]": {"target": "T3, Ephrin type-B receptor 3 (Homo sapiens) (UniProt P54753)", "T3 sequence (whole entry)": "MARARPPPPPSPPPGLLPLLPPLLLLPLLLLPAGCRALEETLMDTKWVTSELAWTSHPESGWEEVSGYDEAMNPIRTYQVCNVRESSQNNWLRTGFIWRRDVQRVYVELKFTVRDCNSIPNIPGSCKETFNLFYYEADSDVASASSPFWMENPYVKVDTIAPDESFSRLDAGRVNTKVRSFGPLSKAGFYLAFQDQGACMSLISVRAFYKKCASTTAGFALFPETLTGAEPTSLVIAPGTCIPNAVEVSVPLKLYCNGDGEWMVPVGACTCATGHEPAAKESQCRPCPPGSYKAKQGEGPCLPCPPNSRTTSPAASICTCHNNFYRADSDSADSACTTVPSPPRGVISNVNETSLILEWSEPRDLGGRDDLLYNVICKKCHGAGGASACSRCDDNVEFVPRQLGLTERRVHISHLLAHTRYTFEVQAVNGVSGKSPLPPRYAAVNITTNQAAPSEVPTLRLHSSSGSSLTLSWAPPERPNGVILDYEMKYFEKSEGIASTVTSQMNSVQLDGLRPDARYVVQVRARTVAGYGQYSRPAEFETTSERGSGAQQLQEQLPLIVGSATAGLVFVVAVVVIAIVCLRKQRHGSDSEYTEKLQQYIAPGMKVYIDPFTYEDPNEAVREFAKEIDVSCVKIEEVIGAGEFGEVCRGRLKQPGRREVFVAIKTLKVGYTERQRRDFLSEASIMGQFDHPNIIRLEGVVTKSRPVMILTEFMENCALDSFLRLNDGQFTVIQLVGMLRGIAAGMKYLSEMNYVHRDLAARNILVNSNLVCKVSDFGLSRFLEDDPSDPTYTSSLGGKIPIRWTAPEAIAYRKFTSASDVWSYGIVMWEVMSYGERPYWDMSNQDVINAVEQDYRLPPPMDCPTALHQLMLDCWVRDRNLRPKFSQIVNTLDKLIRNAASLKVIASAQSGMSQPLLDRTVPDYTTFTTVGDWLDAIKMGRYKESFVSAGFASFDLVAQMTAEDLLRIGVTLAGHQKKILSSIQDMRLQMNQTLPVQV", "details": "at 1 µM"}, "[5]": {"target": "T3, Ephrin type-B receptor 3 (Homo sapiens)", "details": "at 10 µM"}, "[6]": {"target": "T4, Ephrin type-B receptor 4 (Homo sapiens) (UniProt P54760)", "T4 sequence (whole entry)": "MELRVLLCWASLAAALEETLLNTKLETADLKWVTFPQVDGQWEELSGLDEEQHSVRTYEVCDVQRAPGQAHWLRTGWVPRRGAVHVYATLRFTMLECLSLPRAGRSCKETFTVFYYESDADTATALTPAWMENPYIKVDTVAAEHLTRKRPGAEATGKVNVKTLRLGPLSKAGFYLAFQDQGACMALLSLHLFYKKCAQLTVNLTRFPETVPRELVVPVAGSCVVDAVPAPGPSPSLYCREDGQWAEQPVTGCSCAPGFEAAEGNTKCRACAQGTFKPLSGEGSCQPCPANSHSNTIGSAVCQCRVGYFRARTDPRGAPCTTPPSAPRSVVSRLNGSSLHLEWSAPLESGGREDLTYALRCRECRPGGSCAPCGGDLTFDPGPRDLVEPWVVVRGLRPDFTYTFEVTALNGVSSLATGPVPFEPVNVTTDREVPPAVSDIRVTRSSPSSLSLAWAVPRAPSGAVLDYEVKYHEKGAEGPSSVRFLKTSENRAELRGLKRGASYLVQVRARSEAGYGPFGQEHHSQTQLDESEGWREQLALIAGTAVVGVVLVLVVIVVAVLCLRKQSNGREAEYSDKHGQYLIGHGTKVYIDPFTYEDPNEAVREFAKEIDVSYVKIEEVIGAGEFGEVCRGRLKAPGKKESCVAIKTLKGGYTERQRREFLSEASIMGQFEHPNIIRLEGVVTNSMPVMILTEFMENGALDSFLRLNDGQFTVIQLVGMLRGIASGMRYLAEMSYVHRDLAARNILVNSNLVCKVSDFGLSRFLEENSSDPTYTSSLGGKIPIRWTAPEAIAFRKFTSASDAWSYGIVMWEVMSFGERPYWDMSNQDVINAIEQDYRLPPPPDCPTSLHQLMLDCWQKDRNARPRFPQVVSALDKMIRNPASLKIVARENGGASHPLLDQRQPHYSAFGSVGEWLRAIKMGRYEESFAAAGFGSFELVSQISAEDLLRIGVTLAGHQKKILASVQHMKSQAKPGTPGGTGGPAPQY", "details": "at 1 µM"}, "[7]": {"target": "T4, Ephrin type-B receptor 4 (Homo sapiens)", "details": "at 10 µM"}, "[8]": {"target": "Receptor tyrosine-protein kinase erbB-4 (Homo sapiens) (UniProt Q15303)", "sequence (Q15303 whole entry)": "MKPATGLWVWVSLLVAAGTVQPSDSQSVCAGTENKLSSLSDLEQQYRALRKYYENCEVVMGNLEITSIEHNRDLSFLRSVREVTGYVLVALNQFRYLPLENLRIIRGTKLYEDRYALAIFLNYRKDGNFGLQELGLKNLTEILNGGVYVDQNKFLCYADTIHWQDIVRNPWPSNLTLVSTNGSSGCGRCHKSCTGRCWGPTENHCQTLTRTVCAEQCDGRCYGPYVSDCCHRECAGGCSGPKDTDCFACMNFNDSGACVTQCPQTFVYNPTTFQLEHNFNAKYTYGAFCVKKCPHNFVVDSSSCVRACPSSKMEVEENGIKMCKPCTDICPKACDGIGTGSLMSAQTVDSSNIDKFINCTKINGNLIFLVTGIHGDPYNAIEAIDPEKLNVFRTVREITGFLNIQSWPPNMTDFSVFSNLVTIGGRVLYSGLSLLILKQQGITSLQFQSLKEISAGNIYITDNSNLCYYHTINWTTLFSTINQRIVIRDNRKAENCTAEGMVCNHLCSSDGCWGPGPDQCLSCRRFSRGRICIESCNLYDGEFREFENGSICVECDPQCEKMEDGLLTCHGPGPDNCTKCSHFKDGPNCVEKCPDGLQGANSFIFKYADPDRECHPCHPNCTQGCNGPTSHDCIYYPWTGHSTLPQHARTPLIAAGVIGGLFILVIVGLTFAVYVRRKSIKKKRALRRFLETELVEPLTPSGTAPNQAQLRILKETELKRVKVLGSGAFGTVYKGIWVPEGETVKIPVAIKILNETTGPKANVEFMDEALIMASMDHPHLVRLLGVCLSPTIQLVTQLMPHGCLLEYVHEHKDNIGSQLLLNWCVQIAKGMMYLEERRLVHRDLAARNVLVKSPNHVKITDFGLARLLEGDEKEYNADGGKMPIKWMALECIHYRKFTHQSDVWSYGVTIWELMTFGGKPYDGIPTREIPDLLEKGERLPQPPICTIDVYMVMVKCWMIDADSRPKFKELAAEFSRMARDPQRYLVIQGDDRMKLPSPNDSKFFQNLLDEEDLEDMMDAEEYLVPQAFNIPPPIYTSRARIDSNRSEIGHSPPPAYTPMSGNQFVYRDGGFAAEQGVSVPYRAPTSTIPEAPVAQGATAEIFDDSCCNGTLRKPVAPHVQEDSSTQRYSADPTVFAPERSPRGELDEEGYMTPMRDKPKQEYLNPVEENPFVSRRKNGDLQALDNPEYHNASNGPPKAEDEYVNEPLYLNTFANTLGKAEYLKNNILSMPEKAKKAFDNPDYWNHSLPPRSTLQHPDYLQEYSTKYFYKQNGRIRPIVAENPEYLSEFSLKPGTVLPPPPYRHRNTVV", "details": "at 1 µM"}, "[9]": {"target": "Receptor tyrosine-protein kinase erbB-4 (Homo sapiens) (UniProt Q15303)", "details": "at 10 µM"}, "[10]": {"target": "Focal adhesion kinase 1 (Homo sapiens) (UniProt Q05397)", "sequence (Q05397 2-1052 limits assumed)": "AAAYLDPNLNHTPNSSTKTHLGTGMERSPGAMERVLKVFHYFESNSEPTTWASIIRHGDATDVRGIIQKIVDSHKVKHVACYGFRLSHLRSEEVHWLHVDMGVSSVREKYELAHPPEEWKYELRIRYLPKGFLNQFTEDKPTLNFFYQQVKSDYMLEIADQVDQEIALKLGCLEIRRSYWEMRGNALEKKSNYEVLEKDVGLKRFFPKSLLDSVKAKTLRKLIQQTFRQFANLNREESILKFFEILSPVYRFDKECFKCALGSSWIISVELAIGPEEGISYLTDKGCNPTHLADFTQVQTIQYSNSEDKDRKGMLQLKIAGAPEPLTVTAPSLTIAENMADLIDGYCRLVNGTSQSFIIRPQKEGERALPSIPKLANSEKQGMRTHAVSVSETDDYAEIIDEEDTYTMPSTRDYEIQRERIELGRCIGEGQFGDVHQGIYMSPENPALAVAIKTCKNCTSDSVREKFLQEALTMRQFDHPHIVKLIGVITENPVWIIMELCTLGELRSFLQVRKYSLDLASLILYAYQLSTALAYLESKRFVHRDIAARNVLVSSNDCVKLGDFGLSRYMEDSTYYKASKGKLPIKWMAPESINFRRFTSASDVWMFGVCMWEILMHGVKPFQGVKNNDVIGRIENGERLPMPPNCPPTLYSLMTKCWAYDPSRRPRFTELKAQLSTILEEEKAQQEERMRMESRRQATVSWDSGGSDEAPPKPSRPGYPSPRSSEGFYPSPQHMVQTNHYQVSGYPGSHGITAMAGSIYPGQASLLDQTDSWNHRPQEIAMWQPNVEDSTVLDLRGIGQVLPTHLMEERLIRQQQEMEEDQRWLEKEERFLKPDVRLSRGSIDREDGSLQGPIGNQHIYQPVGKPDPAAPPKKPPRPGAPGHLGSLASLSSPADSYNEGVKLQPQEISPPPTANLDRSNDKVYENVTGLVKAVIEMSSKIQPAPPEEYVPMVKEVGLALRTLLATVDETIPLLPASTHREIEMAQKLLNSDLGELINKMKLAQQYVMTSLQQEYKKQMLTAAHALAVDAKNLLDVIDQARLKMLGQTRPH", "details": "at 1 µM"}}, "data": [{"smiles": "CO[C@H]1[C@@H](OC)C[C@H](C)[C@@H](OC)C2=CC(=O)C=C(NC(=O)/C(C)=C/C=C/[C@H](OC)[C@@H](OC(N)=O)/C(C)=C/[C@@H]1C)C2=O", "values": [{"measurement": "residual activity", "setting": "[1]", "value": 103, "unit": "%"}, {"measurement": "residual activity", "setting": "[2]", "value": 115, "unit": "%"}, {"measurement": "residual activity", "setting": "[3]", "value": 128, "unit": "%"}, {"measurement": "residual activity", "setting": "[4]", "value": "111% (inactive)"}, {"measurement": "residual activity", "setting": "[5]", "value": 102, "unit": "%"}, {"measurement": "residual activity", "setting": "[6]", "value": 94, "unit": "%"}, {"measurement": "residual activity", "setting": "[7]", "value": 113, "unit": "%"}, {"measurement": "residual activity", "setting": "[8]", "value": 92, "unit": "%"}, {"measurement": "residual activity", "setting": "[9]", "value": 67, "unit": "%"}, {"measurement": "residual activity", "setting": "[10]", "value": 110, "unit": "%"}]}]}
